Assay results as given in PubChem BioAssay (EPA / NIEHS).
Results filed as inconclusive are left out. Calls of active or inactive are those of the source. Rule for the calls: active = hit-call score of the fitted dose curve at least 0.9, where 1 is the maximum; inconclusive = response in the unintended direction; inactive = score below 0.9.

Target: human Peroxisome Proliferator-activated Receptor alpha (PPARa), PPARA (gene 5465) (UniProt Q07869)
Assay: NVS_NR_hPPARa: NovaScreen (NVS) Nuclear Receptor Binding Assay for human Peroxisome Proliferator-activated Receptor alpha (PPARa) (AID 2283359);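 note: activity means loss of TR-FRET signal versus DMSO baseline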
Outline: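 One-hour incubation, cell-free extracted protein, TR-FRET binding readout; signal loss vs DMSO scored. Screen: 25 uM duplicates, confirmatory dose series for actives.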

Sequence of human Peroxisome Proliferator-activated Receptor alpha (PPARa), PPARA (gene 5465) (Q07869 whole entry, looked up): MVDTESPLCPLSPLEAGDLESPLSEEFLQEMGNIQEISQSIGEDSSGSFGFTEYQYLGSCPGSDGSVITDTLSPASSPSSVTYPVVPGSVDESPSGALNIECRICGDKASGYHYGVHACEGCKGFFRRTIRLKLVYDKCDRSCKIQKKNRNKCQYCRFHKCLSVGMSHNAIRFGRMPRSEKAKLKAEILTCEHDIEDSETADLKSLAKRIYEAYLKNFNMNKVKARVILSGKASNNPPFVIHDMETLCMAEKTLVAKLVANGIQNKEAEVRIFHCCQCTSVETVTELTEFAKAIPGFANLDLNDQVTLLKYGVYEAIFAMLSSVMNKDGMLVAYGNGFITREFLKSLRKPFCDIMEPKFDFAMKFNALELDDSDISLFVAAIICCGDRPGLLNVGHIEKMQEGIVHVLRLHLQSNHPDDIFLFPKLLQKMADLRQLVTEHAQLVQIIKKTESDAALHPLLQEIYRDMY

Compound	AC50	outcome
CCCCCCCCCCCCC[N+](C)(C)Cc1ccccc1	21 µM (active)	–
CCCCCCCC/C=C\CCCCCCCC(=O)N(C)CC(=O)O	–	inactive
CCCCCCCCCCCCCC[P+](CCCC)(CCCC)CCCC	8.54 µM (active)	–
CCCCCCCC/C=C\CCCCCCCC(=O)OCC(O)CO (stereo unspecified)	17 µM (active)	–

Target: PGR (gene 5241) (UniProt P06401)
Sequence (P06401 whole entry, looked up): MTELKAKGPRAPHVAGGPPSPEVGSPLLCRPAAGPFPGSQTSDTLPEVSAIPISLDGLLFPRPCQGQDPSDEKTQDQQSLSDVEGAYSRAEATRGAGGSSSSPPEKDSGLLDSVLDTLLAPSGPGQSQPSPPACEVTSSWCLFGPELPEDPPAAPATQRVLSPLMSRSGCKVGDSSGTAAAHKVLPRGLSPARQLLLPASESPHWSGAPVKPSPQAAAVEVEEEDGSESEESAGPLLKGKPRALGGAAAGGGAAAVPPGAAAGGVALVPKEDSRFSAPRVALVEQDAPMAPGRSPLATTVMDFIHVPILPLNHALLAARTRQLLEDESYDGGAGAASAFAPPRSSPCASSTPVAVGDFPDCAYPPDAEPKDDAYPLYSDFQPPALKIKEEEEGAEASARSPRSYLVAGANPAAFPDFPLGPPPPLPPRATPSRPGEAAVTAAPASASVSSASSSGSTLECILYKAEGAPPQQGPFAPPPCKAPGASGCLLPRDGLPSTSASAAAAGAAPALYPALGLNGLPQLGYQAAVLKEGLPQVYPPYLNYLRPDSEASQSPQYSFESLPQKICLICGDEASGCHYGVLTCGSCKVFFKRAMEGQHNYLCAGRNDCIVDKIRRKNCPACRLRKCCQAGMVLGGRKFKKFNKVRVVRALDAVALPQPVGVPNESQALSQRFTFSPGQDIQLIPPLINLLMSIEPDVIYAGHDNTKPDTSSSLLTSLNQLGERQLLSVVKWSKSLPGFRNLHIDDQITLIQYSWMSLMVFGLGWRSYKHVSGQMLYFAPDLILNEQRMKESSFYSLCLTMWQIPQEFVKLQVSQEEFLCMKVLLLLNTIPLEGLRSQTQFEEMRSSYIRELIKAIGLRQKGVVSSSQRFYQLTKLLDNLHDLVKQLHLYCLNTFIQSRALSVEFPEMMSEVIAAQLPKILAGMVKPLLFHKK
Assay: NVS_NR_hPR: NovaScreen (NVS) Nuclear Receptor Binding Assay for human Progestron Receptor (PR) (AID 2283360);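 note: active means loss of bound radioligand signal versus DMSO baseline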
Outline: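 Radioligand competition binding on receptor extracted from T47D cells, read by scintillation counting 18 h after dosing. Loss of signal versus DMSO; primary screen in duplicate at 25 uM, actives followed in concentration series.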

Compound	outcome	AC50
Oc1ccc(C2(c3ccc(O)c(C4CCCCC4)c3)CCCCC2)cc1C1CCCCC1	inactive	–
c1ccc(C[P+](c2ccccc2)(c2ccccc2)c2ccccc2)cc1	inactive	–
CSc1ccc(O)cc1C	inactive	–
Cc1cnccn1	inactive	–
CCN(CC)c1ccc(C=O)c(O)c1	–	41.7 µM (active)
CCN(CC)c1ccc(C=O)cc1	–	41.5 µM (active)
O=C=Nc1cccc2c(N=C=O)cccc12	inactive	–
C[C@]12CC[C@H]3C(=CCc4cc(O)ccc43)[C@@H]1CCC2=O	–	46.7 µM (active)
CCN(CC)c1ccc(N=Nc2ccccc2)cc1	inactive	–

Target: Retinoic acid receptor alpha (Homo sapiens) (UniProt P10276)
Sequence (P10276 whole entry, looked up): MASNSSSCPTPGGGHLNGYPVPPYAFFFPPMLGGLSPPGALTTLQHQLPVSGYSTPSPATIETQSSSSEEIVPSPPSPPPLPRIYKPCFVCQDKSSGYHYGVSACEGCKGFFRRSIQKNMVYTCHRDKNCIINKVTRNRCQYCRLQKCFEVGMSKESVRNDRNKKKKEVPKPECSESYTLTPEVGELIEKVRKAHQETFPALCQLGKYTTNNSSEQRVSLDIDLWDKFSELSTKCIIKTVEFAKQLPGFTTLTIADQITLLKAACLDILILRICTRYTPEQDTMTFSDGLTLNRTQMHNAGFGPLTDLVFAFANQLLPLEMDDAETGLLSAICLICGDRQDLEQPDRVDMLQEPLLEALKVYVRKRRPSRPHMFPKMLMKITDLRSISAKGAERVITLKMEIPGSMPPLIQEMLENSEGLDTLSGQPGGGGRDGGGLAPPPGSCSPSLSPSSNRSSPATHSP
Assay: NVS_NR_hRARa_Agonist: NovaScreen (NVS) Nuclear Receptor Binding Assay for human Retinoic Acid Alpha Receptor Agonism (RAR) (AID 2283361)
Outline: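 Compounds screened at 25 uM, duplicate, then in concentration series if active. Detection: TR-FRET gain of signal versus DMSO after 2 h with cell-free extracted RARα.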

Compound	AC50
CCN=c1cc2oc3cc(NCC)c(C)cc3c(-c3ccccc3C(=O)OCC)c-2cc1C	18.1 µM (active)
CCCCCCCCCCCCC[N+](C)(C)Cc1ccccc1	13.4 µM (active)
CCCCCCCCCCCCCC[P+](CCCC)(CCCC)CCCC	3.23 µM (active)

Target: Glucocorticoid receptor (Homo sapiens) (UniProt P04150)
Sequence (P04150 whole entry, looked up): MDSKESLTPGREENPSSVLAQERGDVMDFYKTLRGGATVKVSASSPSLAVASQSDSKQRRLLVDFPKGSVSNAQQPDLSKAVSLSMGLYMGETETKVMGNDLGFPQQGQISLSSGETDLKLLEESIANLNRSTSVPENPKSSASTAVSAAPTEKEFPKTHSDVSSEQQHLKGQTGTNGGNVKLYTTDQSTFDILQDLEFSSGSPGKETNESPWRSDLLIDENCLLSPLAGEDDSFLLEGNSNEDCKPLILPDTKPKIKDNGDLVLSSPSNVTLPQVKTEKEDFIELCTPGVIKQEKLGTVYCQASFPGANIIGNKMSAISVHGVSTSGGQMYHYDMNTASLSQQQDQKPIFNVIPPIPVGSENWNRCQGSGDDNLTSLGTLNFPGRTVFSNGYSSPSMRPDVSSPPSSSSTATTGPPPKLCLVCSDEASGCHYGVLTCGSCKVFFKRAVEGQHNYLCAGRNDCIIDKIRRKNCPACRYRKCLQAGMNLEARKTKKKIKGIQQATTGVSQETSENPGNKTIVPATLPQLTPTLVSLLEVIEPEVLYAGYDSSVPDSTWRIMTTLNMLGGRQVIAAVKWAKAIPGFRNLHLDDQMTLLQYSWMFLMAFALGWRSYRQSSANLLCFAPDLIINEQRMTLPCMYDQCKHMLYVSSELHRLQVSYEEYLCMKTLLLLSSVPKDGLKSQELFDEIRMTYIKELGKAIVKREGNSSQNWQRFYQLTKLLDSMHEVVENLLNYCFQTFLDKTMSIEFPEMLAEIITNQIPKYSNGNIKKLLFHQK
Assay: NVS_NR_hGR: NovaScreen (NVS) Nuclear Receptor Binding Assay for human Glucocorticoid Receptor (GR) (AID 2283363)
Protocol: NVS_NR_hGR is a biochemical, single-readout assay that uses extracted gene-proteins in a cell-free assay. Measurements were taken 16 hours after chemical dosing in a 96-well plate.NVS_NR_hGR is one of one assay component(s) measured or calculated from the NVS_NR_hGR assay. It is designed to make measurements of radioligand binding, a form of binding reporter, as detected with scintillation counting signals by Filter-based radiodetection technology.Data from the assay component NVS_NR_hGR was analyzed into 1 assay endpoint. This assay endpoint, NVS_NR_hGR, was analyzed in the positive analysis fitting direction relative to DMSO as the negative control and baseline of activity. Using a type of binding reporter, loss-of-signal activity can be used to understand changes in the binding as they relate to the gene NR3C1. Furthermore, this assay endpoint can be referred to as a primary readout, because the performed assay has only produced 1 assay endpoint. To generalize the intended target to other relatable targets, this assay endpoint is annotated to the nuclear receptor intended target family, where the subfamily is steroidal.
Binding assays used specific radioligands (tritiated, iodinated) with non-radioactive competitive displacement ligands in agonist or antagonist protocols (as indicated) and various reference compounds and inhibitors to titrate specific binding to receptors and transporters. Most enzyme assays (CYPs, kinases, phosphatases, proteases, HDACs) used recombinant protein and specific substrates (fluorescence mostly, some colorimetric and radioactive) and inhibitors, followed by a biochemical separation of substrate and product. All assays for the biochemical HTS were initially run in duplicate at a single concentration (10 uM for CYP450 assays and 25 uM for all others). […] Each assay was run with positive and negative controls, and concurrent controls on every plate. The follow-up (secondary) screen tested active chemical-pairs in concentration series, as well as a few additional assays not tested in the primary screen, some selected negative inactives, and several cases re-run in the concentration series for confirmatory purposes.

Compound	AC50	outcome
CCN=c1cc2oc3cc(NCC)c(C)cc3c(-c3ccccc3C(=O)OCC)c-2cc1C	9.39 µM (active)	–
CCCCCCCCCCCCC[N+](C)(C)Cc1ccccc1	–	inactive
CCCCCCCC/C=C\CCCCCCCC(=O)N(C)CC(=O)O	4.85 µM (active)	–
O=C1c2c(O)ccc(Nc3ccc(CCO)cc3)c2C(=O)c2c([N+](=O)[O-])ccc(O)c21	23.5 µM (active)	–
CCN=C1C=CC(=C(c2ccc(N(CC)CC)cc2)c2ccc(N(CC)CC)cc2)c2ccccc21	0.404 µM (active)	–

Target: Nuclear receptor subfamily 1 group I member 2 (Homo sapiens) (UniProt O75469)
Sequence (O75469 whole entry, looked up): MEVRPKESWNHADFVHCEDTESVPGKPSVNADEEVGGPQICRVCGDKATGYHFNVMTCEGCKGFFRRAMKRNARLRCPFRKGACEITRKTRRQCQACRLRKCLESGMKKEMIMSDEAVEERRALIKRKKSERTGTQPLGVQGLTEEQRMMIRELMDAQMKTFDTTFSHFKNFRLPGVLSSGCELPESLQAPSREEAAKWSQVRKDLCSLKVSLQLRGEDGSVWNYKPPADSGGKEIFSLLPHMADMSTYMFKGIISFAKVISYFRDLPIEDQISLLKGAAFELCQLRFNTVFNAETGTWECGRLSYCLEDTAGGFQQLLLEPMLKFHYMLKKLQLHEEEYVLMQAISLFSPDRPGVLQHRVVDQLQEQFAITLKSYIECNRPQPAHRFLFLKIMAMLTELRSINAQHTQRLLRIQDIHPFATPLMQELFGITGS
Assay: NVS_NR_hPXR: NovaScreen (NVS) Nuclear Receptor Binding Assay for human Pregnane X Receptor (PXR) (AID 2283365);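 note: a drop in FRET signal versus DMSO baseline means the compound binds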
Outline: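 Human PXR protein, cell-free; compound added, incubated 2 h, TR-FRET read. Signal decrease vs DMSO = binding. Screened 25 uM duplicate, actives re-run as dilution series.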

Compound	AC50	outcome
CCCCCCCCCCCCC[N+](C)(C)Cc1ccccc1	3.9 µM (active)	–
CCOC(OCC)OCC	–	inactive
COCCOCCC[Si](C)(O[Si](C)(C)C)O[Si](C)(C)C	–	inactive
CCCCCCCC/C=C\CCCCCCCC(=O)N(C)CC(=O)O	–	inactive
CCc1cc(Cc2cc(CC)c(N)c(CC)c2)cc(CC)c1N	–	inactive
CCCCCCCCCCCCCC[P+](CCCC)(CCCC)CCCC	0.0885 µM (active)	–
N#Cc1ccccc1O	–	inactive
CCCCCCCCCc1ccc(OCCO)cc1	–	inactive
CC(C)(C)c1cc(Cc2cc(C(C)(C)C)c(O)c(C(C)(C)C)c2)cc(C(C)(C)C)c1O	–	inactive
CCCCCCCC/C=C\CCCCCCCC(=O)OCC(O)CO (stereo unspecified)	8.56 µM (active)	–
